According to PubChem BioAssay AID1159580 (chemical genetic matrix, 2015):
Hit rate of the full screen: of about 5,500 compounds, about 2,000 (36%) were called active. Roughly 18% stayed inconclusive and do not appear here. Cut-off read from the data, not from the text of the source: active = normalized growth mostly below about 0.91 (no sharp cut-off); inconclusive = no clear call, values can overlap the other calls; inactive = mostly above about 0.92. The list shows a part of the results.

Assay: chemical genetic growth profiling, strain panel (AID 1159580);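 note: tested at 20 µM; growth read once vehicle control cultures reached saturation at 30 °C; 1 = growth at the plate median or of vehicle wells; lower values mean less growth of the strain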
Settings: S. cerevisiae deletion strains, growth OD

Measured: normalized growth

COC(=O)[C@@H]1OC(=O)C2OC23[C@@]1(C)CCC1[C@@]2(C)CCC(=O)C(C)(C)C2C[C@@H](OC(C)=O)[C@]13C (stereo not given in full)
inactive: locus YAL021C, strain ccr4, hits give low values 1.01 | locus YAL026C, strain drs2, hits give low values 1.01 | locus YAL030W, strain snc1, hits give low values 1.01 | locus YBL061C, strain skt5, hits give low values 1.01 | locus YBR009C, strain hhf1, hits give low values 1.01 | locus YBR021W, strain FUR4, hits give low values 1.03 | locus YBR023C, strain chs3, hits give low values 1.01 | locus YBR171W, strain sec66, hits give low values 1.02 | locus YBR229C, strain ROT2, hits give low values 1.01 | locus YBR231C, strain swc5, hits give low values 1.01 | locus YBR279W, strain paf1, hits give low values 1.02 | locus YCL011C, strain gbp2, hits give low values 1.01 | locus YCL016C, strain dcc1, hits give low values 1.02 | locus YCL029C, strain bik1, hits give low values 1.04 | locus YCL061C, strain MRC1, hits give low values 1.01 | locus YCL069W, strain vba3, hits give low values 1.01 | locus YCR088W, strain abp1, hits give low values 1.02 | locus YDL005C, strain med2, hits give low values 1.02 | locus YDL035C, strain GPR1, hits give low values 1.05 | locus YDL040C, strain nat1, hits give low values 1.02 | locus YDL074C, strain BRE1, hits give low values 1.14 | locus YDL101C, strain DUN1, hits give low values 1.04 | locus YDL185W, strain tfp1, hits give low values 1.01 | locus YDL192W, strain arf1, hits give low values 1.02 | locus YDR001C, strain nth1, hits give low values 1.01 | locus YDR069C, strain doa4, hits give low values 1.02 | locus YDR101C, strain arx1, hits give low values 1.01 | locus YDR137W, strain rgp1, hits give low values 1.01 | locus YDR159W, strain sac3, hits give low values 1.01 | locus YDR162C, strain NBP2, hits give low values 1.04 | locus YDR195W, strain ref2 0.999 | locus YDR297W, strain sur2, hits give low values 1.01 | locus YDR318W, strain mcm21, hits give low values 1.02 | locus YDR334W, strain swr1, hits give low values 1.02 | locus YDR335W, strain msn5, hits give low values 1.02 | locus YDR388W, hits give low values 1.01 | locus YDR392W, strain spt3, hits give low values 1.01 | locus YDR502C, strain sam2, hits give low values 1.01 | locus YEL003W, strain gim4, hits give low values 1.02 | locus YEL037C, strain rad23, hits give low values 1.02 | locus YEL061C, strain CIN8 (second series), hits give low values 1.03 | locus YER015W, strain faa2, hits give low values 1.02 | locus YER016W, strain bim1, hits give low values 1.02 | locus YER110C, hits give low values 0.992 | locus YER111C, strain swi4, hits give low values 1.01 | locus YER155C, strain BEM2 (second series), hits give low values 1.03 | locus YER155C, strain BEM2, hits give low values 1 | locus YER167W, strain BCK2, hits give low values 1.01 | locus YFR010W, strain ubp6, hits give low values 1.01 | locus YGL078C, strain dbp3, hits give low values 1 | locus YGL086W, strain mad1, hits give low values 1.02 | locus YGL167C, strain pmr1, hits give low values 1.02 | locus YGL173C, strain kem1, hits give low values 1.01 | locus YGL227W, strain vid30, hits give low values 1.02 | locus YGL240W, strain doc1, hits give low values 1.02 | locus YGL248W, strain PDE1, hits give low values 1.05 | locus YGL253W, strain hxk2, hits give low values 1.01 | locus YGR078C, strain PAC10, hits give low values 1.05 | locus YGR135W, strain pre9, hits give low values 1.05 | locus YGR252W, strain gcn5, hits give low values 1.08 | locus YHR013C, strain ard1, hits give low values 1.02 | locus YHR027C, strain rpn1, hits give low values 1.02 | locus YHR079C, strain IRE1 (second series), hits give low values 0.995 | locus YHR094C, strain hxt1, hits give low values 0.992 | locus YHR129C, strain ARP1, hits give low values 1.03 | locus YHR142W, strain chs7, hits give low values 1.03 | locus YHR200W, strain rpn10, hits give low values 1.02 | locus YIL066C, strain RNR3, hits give low values 1.02 | locus YIL073C, strain SPO22, hits give low values 1.1 | locus YIL125W, strain kgd1, hits give low values 1.01 | locus YIR030C, strain dcg1, hits give low values 0.991 | locus YJL092W, strain hpr5, hits give low values 1.01 | locus YJL095W, strain BCK1 (second series), hits give low values 1.01 | locus YJL095W, strain BCK1, hits give low values 1.1 | locus YJL115W, strain asf1, hits give low values 1 | locus YJL129C, strain trk1, hits give low values 1.03 | locus YJL134W, strain LCB3, hits give low values 1.01 | locus YJL154C, strain vps35, hits give low values 1.03 | locus YJL164C, strain tpk1, hits give low values 1.03 | locus YJL166W, strain qcr8, hits give low values 1.01 | locus YJL168C, strain set2, hits give low values 1.01 | locus YJL187C, strain SWE1 (second series), hits give low values 1.03 | locus YJL187C, strain SWE1, hits give low values 1.02 | locus YJR043C, strain POL32, hits give low values 1.09 | locus YKL009W, strain mrt4, hits give low values 1 | locus YKL068W, hits give low values 1.01 | locus YKL085W, strain MDH1 (second series), hits give low values 0.994 | locus YKL085W, strain MDH1, hits give low values 0.994 | locus YKL160W, strain elf1, hits give low values 1.02 | locus YKL190W, strain CNB1, hits give low values 1.02 | locus YKR001C, strain vps1, hits give low values 1.06 | locus YKR026C, strain gcn3, hits give low values 1.02 | locus YKR091W, strain srl3, hits give low values 1.02 | locus YLL001W, strain dnm1, hits give low values 1.01 | locus YLL026W, hits give low values 1.02 | locus YLL041C, strain sdh2, hits give low values 1.01 | locus YLR027C, strain aat2, hits give low values 1.03 | locus YLR039C, strain RIC1, hits give low values 1.13 | locus YLR058C, strain SHM2, hits give low values 1.04 | locus YLR102C, strain apc9, hits give low values 0.99 | locus YLR221C, strain rsa3, hits give low values 1.01 | locus YLR258W, strain gsy2, hits give low values 1.01 | locus YLR262C, strain YPT6 (second series), hits give low values 1.03 | locus YLR268W, strain sec22, hits give low values 1.04 | locus YLR320W, strain mms22, hits give low values 1.02 | locus YLR330W, strain CHS5, hits give low values 1.01 | locus YLR342W, strain FKS1 (second series), hits give low values 1.03 | locus YLR342W, strain FKS1, hits give low values 1.02 | locus YLR357W, strain rsc2, hits give low values 1 | locus YLR370C, strain arc18, hits give low values 1.01 | locus YLR371W, strain rom2, hits give low values 1.02 | locus YLR384C, strain iki3, hits give low values 1.04 | locus YLR418C, strain cdc73, hits give low values 1.06 | locus YML016C, strain PPZ1, hits give low values 1.01 | locus YML032C, strain rad52, hits give low values 0.992 | locus YML120C, strain ndi1, hits give low values 1.02 | locus YML124C, strain tub3, hits give low values 0.99 | locus YMR058W, strain fet3, hits give low values 1.01 | locus YMR078C, strain ctf18, hits give low values 0.998 | locus YMR125W, strain sto1, hits give low values 1.02 | locus YMR129W, hits give low values 1.01 | locus YMR205C, strain PFK2, hits give low values 1.02 | locus YMR223W, strain ubp8, hits give low values 1.01 | locus YMR231W, strain pep5, hits give low values 1 | locus YMR307W, strain GAS1, hits give low values 1.2 | locus YNL067W, strain RPL9B, hits give low values 1.03 | locus YNL071W, strain lat1, hits give low values 1.02 | locus YNL153C, strain GIM3, hits give low values 1.06 | locus YNL209W, strain ssb2, hits give low values 1.02 | locus YNL233W, strain BNI4, hits give low values 1.08 | locus YNL248C, strain rpa49, hits give low values 1.01 | locus YNL250W, strain rad50, hits give low values 1.01 | locus YNL271C, strain bni1, hits give low values 0.997 | locus YNL298W, strain CLA4, hits give low values 1.01 | locus YNL307C, strain MCK1, hits give low values 0.995 | locus YNL322C, strain KRE1 (second series), hits give low values 1.02 | locus YNR049C, strain mso1, hits give low values 1.01 | locus YNR052C, strain pop2, hits give low values 0.989 | locus YOL012C, strain htz1 1.07 | locus YOL147C, strain pex11, hits give low values 1 | locus YOR001W, strain rrp6, hits give low values 1.02 | locus YOR061W, strain CKA2, hits give low values 1.02 | locus YOR069W, strain VPS5, hits give low values 1.01 | locus YOR070C, strain gyp1, hits give low values 1 | locus YOR080W, strain dia2, hits give low values 1.01 | locus YOR083W, strain WHI5, hits give low values 1.02 | locus YOR106W, strain vam3, hits give low values 1.01 | locus YOR136W, strain idh2, hits give low values 0.993 | locus YOR144C, strain elg1, hits give low values 0.993 | locus YOR184W, strain ser1, hits give low values 1.03 | locus YOR265W, strain rbl2, hits give low values 1.01 | locus YOR270C, strain vph1, hits give low values 1.05 | locus YOR290C, strain snf2, hits give low values 1.02 | locus YOR316C, strain cot1, hits give low values 1 | locus YPL051W, strain arl3, hits give low values 0.993 | locus YPL055C, strain LGE1, hits give low values 1.11 | locus YPL078C, strain atp4, hits give low values 1.01 | locus YPL106C, strain sse1, hits give low values 1.01 | locus YPL240C, strain hsp82, hits give low values 1.01 | locus YPL241C, strain CIN2, hits give low values 1.01 | locus YPR119W, strain clb2, hits give low values 0.993 | locus YPR141C, strain kar3, hits give low values 0.994 | locus YPR163C, strain tif3, hits give low values 1.01 | locus YPR167C, strain met16, hits give low values 1.01 | strain wtn01, hits give low values 1.02
